Data taken from PubChem BioAssay (NCATS).
Records with an inconclusive call do not appear. Where a call stands in place of a potency, no number is given. Active and inactive are the calls of the source. The call rests on the fitted dose curve; in most records, active means well fitted inhibition curve with a large enough effect; inconclusive means small, poorly fitted or top-dose-only effect; inactive means flat fitted curve, though single readings scatter.

Columns and labels:
Test in all cases: qHTS profiling for inhibitors of Plasmodium falciparum proliferation (AID 504749); further: nearly all actives have a fitted effect of over 60% in size
Settings in all cases: P. falciparum in erythrocytes, SYBR Green DNA, 72 h; series mostly up to 28.7 µM
[1] = test system: DIV30
Method in brief: (§1)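 P. falciparum-infected erythrocytes (0.3% parasitemia, 2.5% hematocrit final) were exposed to compounds for 72 h at 37 C in 5% CO2, then lysed with SYBR Green buffer overnight at room temperature; parasite DNA fluorescence was normalized to artemisinin and DMSO controls.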

[2] = test system: Dd2
Method in brief: as §1

[3] = test system: ECU
Method in brief: as §1

[4] = test system: FAB9
Method in brief: as §1

[5] = test system: GB4
Method in brief: as §1

[6] = test system: HB3
Method in brief: as §1

[7] = test system: ICS
Method in brief: as §1

[8] = test system: JCK
Method in brief: as §1

[9] = test system: N140
Method in brief: as §1

[10] = test system: P93_24
Method in brief: as §1

[11] = test system: P94_40
Method in brief: as §1

[12] = test system: PAD
Method in brief: as §1

[13] = test system: PC15
Method in brief: as §1

[14] = test system: PC26
Method in brief: as §1

[15] = test system: PC49
Method in brief: as §1

[16] = test system: SC27B
Method in brief: as §1

[17] = test system: TAB109
Method in brief: as §1

[18] = test system: TAB113
Method in brief: as §1

[19] = test system: TAB165
Method in brief: as §1

[20] = test system: W2
Method in brief: as §1
Potency means the concentration at half of the fitted maximal effect.

Compound | Potency [1] | Potency [2] | Potency [3] | Potency [4] | Potency [5] | Potency [6] | Potency [7] | Potency [8] | Potency [9] | Potency [10] | Potency [11] | Potency [12] | Potency [13] | Potency [14] | Potency [15] | Potency [16] | Potency [17] | Potency [18] | Potency [19] | Potency [20]
CN(CCO)CC(O)Cn1cnc2c1c(=O)n(C)c(=O)n2C (stereo not drawn) (tested in a mixture with another compound) | inactive | inactive | inactive | inactive | inactive | inactive | inactive | inactive | inactive | inactive | inactive | inactive | inactive | inactive | inactive | inactive | inactive | inactive | inactive | inactive
C[C@H](N)C(=O)N[C@@H](C)P(=O)(O)O | inactive | inactive | inactive | inactive | inactive | inactive | inactive | inactive | inactive | inactive | inactive | inactive | inactive | inactive | inactive | inactive |  | inactive | inactive | inactive
CC(/C=C/C=C(\C)C(=O)O[C@@H]1O[C@H](CO[C@@H]2O[C@H](CO)[C@@H](O)[C@H](O)[C@H]2O)[C@@H](O)[C@H](O)[C@H]1O)=C\C=C\C=C(C)\C=C\C=C(/C)C(=O)O[C@@H]1O[C@H](CO[C@@H]2O[C@H](CO)[C@@H](O)[C@H](O)[C@H]2O)[C@@H](O)[C@H](O)[C@H]1O | inactive | inactive | inactive | inactive | inactive | inactive | inactive | inactive | inactive | inactive | inactive | inactive | inactive | inactive | inactive | inactive | inactive | inactive | inactive | inactive
CCCCC(CC)CCC(CC(C)C)OS(=O)(=O)O (stereo not drawn) | inactive | inactive | inactive | inactive | inactive | inactive | inactive | inactive | inactive | inactive | inactive | inactive | inactive | inactive | inactive | inactive | inactive | inactive | inactive | inactive
C[Se]CC[C@H](N)C(=O)O | inactive | inactive | inactive | inactive | inactive | inactive | inactive | inactive | inactive | inactive | inactive | inactive | inactive | inactive | inactive | inactive | inactive | inactive | inactive | inactive
NCCO/C=C/[C@H](N)C(=O)O | inactive | inactive | inactive | inactive | inactive | inactive | inactive | inactive | inactive | inactive | inactive | inactive | inactive | inactive | inactive | inactive | inactive | inactive | inactive | inactive
Cc1ncc(C[n+]2csc(CCO)c2C)c(N)n1 | inactive | inactive | inactive | inactive | inactive | inactive | inactive | inactive | inactive | inactive | inactive | inactive | inactive | inactive | inactive | inactive | inactive | inactive | inactive | inactive
CCC(Cc1c(I)cc(I)c(O)c1I)C(=O)O (stereo not drawn) | inactive | inactive | inactive | inactive | inactive | inactive | inactive | inactive | inactive | inactive | inactive | inactive | inactive | inactive | inactive | inactive | inactive | inactive | inactive | inactive
CC(O)CN(C)C (stereo not drawn) | inactive | inactive | inactive | inactive | inactive | inactive | inactive | inactive | inactive | inactive | inactive | inactive | inactive | inactive | inactive | inactive | inactive | inactive | inactive | inactive
NC(=O)C1c2ccccc2CCc2ccccc21 | inactive | inactive | inactive | inactive | inactive | inactive | inactive | inactive |  |  |  | inactive | inactive | inactive | inactive | inactive | inactive | inactive | inactive | inactive
CC(=O)N=c1sc(S(N)(=O)=O)nn1C | inactive | inactive | inactive | inactive | inactive | inactive | inactive | inactive | inactive |  |  | inactive | inactive | inactive | inactive | inactive | inactive | inactive | inactive | inactive
CC1CC(O)CC(C)(C)C1 (stereo not drawn) | inactive | inactive | inactive | inactive | inactive | inactive | inactive | inactive | inactive | inactive | inactive | inactive | inactive |  | inactive | inactive | inactive | inactive | inactive | inactive
O=C(O)CCC/C=C\C[C@@H]1[C@@H](/C=C/[C@@H](O)COc2cccc(Cl)c2)[C@H](O)C[C@@H]1O | inactive | inactive | inactive | inactive | inactive | inactive |  | inactive | inactive | inactive | inactive | inactive | inactive | inactive | inactive | inactive | inactive | inactive | inactive | inactive
[O]=[Bi][O]C(=O)[O][Bi]=[O] | inactive | inactive | inactive | inactive | inactive | inactive |  | inactive | inactive | inactive | inactive | inactive | inactive | inactive | inactive | inactive | inactive | inactive | inactive | inactive
CCCc1nc(C(C)(C)O)c(C(=O)OCc2oc(=O)oc2C)n1Cc1ccc(-c2ccccc2-c2nn[nH]n2)cc1 | inactive | inactive | inactive | inactive | inactive | inactive |  | inactive | inactive | inactive | inactive | inactive | inactive | inactive | inactive | inactive | inactive | inactive | inactive | inactive
C/C=C/C=C/C(=O)O | inactive | inactive | inactive | inactive | inactive | inactive | inactive | inactive | inactive |  | inactive | inactive | inactive | inactive | inactive | inactive | inactive | inactive | inactive | inactive
C[C@@](Cc1ccc(O)c(O)c1)(NN)C(=O)O | inactive | inactive | inactive | inactive | inactive | inactive |  | inactive | inactive | inactive |  | inactive | inactive | inactive | inactive | inactive | inactive | inactive | inactive | inactive
C[C@H](CCCC(C)(C)O)[C@H]1CC[C@H]2[C@@H]3CC=C4C[C@@H](O)CC[C@]4(C)[C@H]3CC[C@]12C | inactive | 15.8 µM (active) | inactive | inactive | inactive |  | 12.6 µM (active) | inactive | inactive | inactive |  | inactive | inactive | inactive | inactive | inactive | inactive | inactive | inactive | inactive
O.O.O.O.O.O.O.O=S(=O)([O-])[O-].[Co+2] | 9.53 µM (active) | 7.94 µM (active) | 12.6 µM (active) | 11.2 µM (active) | 8.49 µM (active) |  | 5.62 µM (active) | 12.6 µM (active) | 12.6 µM (active) | inactive | inactive | inactive | inactive |  | 7.94 µM (active) | 7.94 µM (active) | 7.94 µM (active) | 6.31 µM (active) | 10 µM (active) | 5.36 µM (active)
O=C(O)CCC/C=C\C[C@@H]1[C@@H](/C=C/[C@@H](O)COc2cccc(C(F)(F)F)c2)[C@H](O)C[C@@H]1O | inactive | inactive | inactive | inactive | inactive | inactive |  | inactive |  | inactive |  | inactive | inactive |  | inactive | inactive | inactive | inactive | inactive | 
O=C(O)c1cc(N=Nc2ccc(O)c(C(=O)O)c2)ccc1O | inactive | inactive | inactive | inactive | inactive | inactive |  | inactive | inactive | inactive | inactive | inactive | inactive | inactive | inactive | inactive | inactive | inactive | inactive | 
COc1ccc(/C=C/C(=O)OCCC(C)C)cc1 | inactive | inactive | inactive | inactive | inactive | inactive | inactive | inactive |  | inactive | inactive | inactive | inactive | inactive | inactive | inactive | inactive | inactive | inactive | inactive
O=P(O)(O)CP(=O)(O)O | inactive | inactive | inactive | inactive | inactive | inactive | inactive | inactive | inactive | inactive |  | inactive | inactive | inactive | inactive | inactive | inactive | inactive | inactive | inactive
O=C1N=C2SCCN2C(=O)C1Cc1ccc(Cl)cc1 (stereo not drawn) | inactive | inactive | inactive | inactive | inactive | inactive | inactive | inactive | inactive | inactive | inactive | inactive | inactive |  | inactive | inactive | inactive | inactive | inactive | inactive
COc1ccccc1N1CCN(CCCC(=O)c2ccc(F)cc2)CC1 | inactive | inactive | inactive | inactive | inactive | inactive |  | inactive | inactive | inactive | inactive | inactive | inactive | inactive | inactive | inactive | inactive | inactive | inactive | 
CC(C)=CCC/C(C)=C/CC/C(C)=C/CC/C=C(\C)CC/C=C(\C)CCC=C(C)C | inactive | inactive | inactive | 1e-05 µM (active) | inactive | inactive | inactive |  | inactive | inactive | inactive | inactive | inactive | inactive |  | inactive | inactive | inactive | inactive | 
CCN(CC)C(=O)c1cccnc1 | inactive | inactive | inactive | inactive | inactive | inactive | inactive | inactive | inactive | inactive | inactive | inactive | inactive |  | inactive | inactive | inactive | inactive | inactive | inactive
Oc1ccc(Cl)c2c1CCC2 | inactive | inactive | inactive | inactive | inactive | inactive |  | inactive | inactive | inactive | inactive | inactive | inactive | inactive | inactive | inactive | inactive | inactive | inactive | inactive
Cc1c(C)c2c(c(C)c1OC(=O)CCC(=O)O)CC[C@@](C)(CCC[C@H](C)CCC[C@H](C)CCCC(C)C)O2 | inactive | 11.2 µM (active) | inactive | inactive | inactive |  | 11.2 µM (active) | inactive | inactive | inactive | inactive | inactive |  | inactive | inactive | inactive | inactive | inactive | inactive | 
